This note sets out measurements from PubChem BioAssay (EPA / NIEHS).

Read-out in assay [1]: Monokine induced gamma interferon (MIG), CXCL9 (gene 4283)
Description: BSK_hDFCGF_MIG: BioMAP Diversity Plus: hDFCGF Assay for Monokine induced gamma interferon (MIG) Biomarker Activity (AID 2283063). To be noted: primary human foreskin fibroblasts; actives raise or lower the signal. The gist of the method: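 Human primary foreskin fibroblasts in the hDFCGF system, exposed to test chemical for 24 h; MIG measured by ELISA. Bidirectional curve fitting against DMSO negative control as activity baseline.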

Read-out in assay [2]: Vascular cell adhesion molecule 1 (VCAM1), VCAM1 (gene 7412)
Description: BSK_hDFCGF_VCAM1: BioMAP Diversity Plus: hDFCGF Assay for Vascular cell adhesion molecule 1 (VCAM1) Biomarker Activity (AID 2283065).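 As to AC50: VCAM-1 protein level quantified by ELISA after 24 h chemical exposure.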 To be noted: primary human foreskin fibroblasts; actives raise or lower the signal. The gist of the method: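 ELISA readout of VCAM-1 on human dermal fibroblast primary cultures, 24 h after chemical exposure. Gain or loss of signal fitted in both directions against DMSO baseline.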

Read-out in assay [3]: Plasminogen activator inhibitor-1 (PAI1), SERPINE1 (gene 5054)
Nature of the assay: BSK_hDFCGF_PAI1: BioMAP Diversity Plus: hDFCGF Assay for Plasminogen activator inhibitor-1 (PAI1) Biomarker Activity (AID 2283066). To be noted: primary human foreskin fibroblasts; actives raise or lower the signal. The gist of the method:
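Human skin fibroblast cultures receive chemical for 24 h before PAI-1 is measured by ELISA; signal changes are fitted bidirectionally against DMSO-treated wells.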

Read-out in assay [4]: Intercellular Adhesion Molecule 1 (ICAM1), ICAM1 (gene 3383)
Description: BSK_KF3CT_ICAM1: BioMAP Diversity Plus: KF3CT Assay for Intercellular Adhesion Molecule 1 (ICAM1) Biomarker Activity (AID 2283067). To be noted: primary human keratinocytes with fibroblasts; actives raise or lower the signal. In short, it runs like this: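 Cell-surface ICAM-1 was measured by ELISA 24 h after dosing primary human skin keratinocytes co-cultured with fibroblasts. Parallel SRB staining tracked overt cytotoxicity. Gain or loss of signal was fitted relative to DMSO.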

Read-out in assay [5]: Interferon-gamma inducible Protein 10 (IP10), CXCL10 (gene 3627)
Nature of the assay: BSK_KF3CT_IP10: BioMAP Diversity Plus: KF3CT Assay for Interferon-gamma inducible Protein 10 (IP10) Biomarker Activity (AID 2283068). To be noted: primary human keratinocytes with fibroblasts; actives raise or lower the signal. The gist of the method:
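Signal is secreted/surface IP-10 by ELISA in a human primary skin co-culture of keratinocytes and foreskin fibroblasts, taken 24 h post-dosing; DMSO served as negative control.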

The nature of assay [6]: BSK_KF3CT_SRB: Viability Assessment in the BioMAP Diversity Plus: KF3CT Assay (AID 2283069).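 Also: read 24 h after compound addition.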 To be noted: primary human keratinocytes with fibroblasts. The gist of the method: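 Overt cytotoxicity is assessed as total protein by sulforhodamine B staining in parallel human skin co-cultures at 24 h after dosing. DMSO serves as negative control and baseline.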
Read-out in assay [7]: Interleukin-1 alpha (IL1a), IL1A (gene 3552)
Description: BSK_KF3CT_IL1a: BioMAP Diversity Plus: KF3CT Assay for Interleukin-1 alpha (IL1a) Biomarker Activity (AID 2283070). To be noted: primary human keratinocytes with fibroblasts; actives raise or lower the signal. The gist of the method: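 Readout is IL-1a level by ELISA, compared bidirectionally with DMSO as baseline. Cells: human keratinocytes co-cultured with foreskin fibroblasts, harvested 24 h post-dose.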

Read-out in assay [8]: TIMP metallopeptidase inhibitor 2 (TIMP2), TIMP2 (gene 7077)
Description: BSK_KF3CT_TIMP2: BioMAP Diversity Plus: KF3CT Assay for TIMP metallopeptidase inhibitor 2 (TIMP2) Biomarker Activity (AID 2283071). To be noted: primary human keratinocytes with fibroblasts; actives raise or lower the signal. The gist of the method: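 Measurements come from ELISA detection of TIMP-2 at 24 hours in a dosed human keratinocyte and foreskin fibroblast co-culture. DMSO serves as negative control and baseline.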

Read-out in assay [9]: Transforming growth factor beta 1 (TGFb1), TGFB1 (gene 7040)
Nature of the assay: BSK_KF3CT_TGFb1: BioMAP Diversity Plus: KF3CT Assay for Transforming growth factor beta 1 (TGFb1) Biomarker Activity (AID 2283072). To be noted: primary human keratinocytes with fibroblasts; actives raise or lower the signal. The gist of the method: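 TGF-b1 ELISA on a 24 h dosed co-culture of human keratinocytes and foreskin fibroblasts; cytotoxicity tracked in parallel cultures by SRB staining.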

Read-out in assay [10]: C-C motif chemokine 2 (Homo sapiens) (UniProt P13500)
Description: BSK_KF3CT_MCP1: BioMAP Diversity Plus: KF3CT Assay for Monocyte Chemoattractant Protein 1 (MCP1/CCL2) Biomarker Activity (AID 2283073). To be noted: primary human keratinocytes with fibroblasts; actives raise or lower the signal. The gist of the method: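 ELISA read-out of MCP-1, 24 h post-dose, in primary human skin keratinocytes co-cultured with fibroblasts. Parallel SRB staining monitors cytotoxicity; changes fitted both directions relative to DMSO.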

Read-out in assay [11]: Matrix Metallopeptidase 9 (MMP9), MMP9 (gene 4318)
Description: BSK_KF3CT_MMP9: BioMAP Diversity Plus: KF3CT Assay for Matrix Metallopeptidase 9 (MMP9) Biomarker Activity (AID 2283074).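 As to AC50: MMP9 protein level quantified by ELISA in the co-culture.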 To be noted: primary human keratinocytes with fibroblasts; actives raise or lower the signal. In short, it runs like this: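 Values come from bidirectional fitting relative to DMSO of MMP-9 levels, which were measured by ELISA. Measurements were taken 24 h after chemical dosing of a keratinocyte and foreskin fibroblast co-culture.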

Read-out in assay [12]: urokinase plasminogen activator (uPA), PLAU (gene 5328)
Description: BSK_KF3CT_uPA: BioMAP Diversity Plus: KF3CT Assay for urokinase plasminogen activator (uPA) Biomarker Activity (AID 2283075). To be noted: primary human keratinocytes with fibroblasts; actives raise or lower the signal. In short, it runs like this: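 Values derive from bidirectional fitting against DMSO controls. Keratinocyte/foreskin fibroblast co-cultures received chemical; 24 h later uPA was detected by ELISA, with SRB total-protein staining in parallel wells for overt cytotoxicity.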

Read-out in the next assay: CD40, CD40 (gene 958)
Description: BSK_LPS_CD40: BioMAP Diversity Plus: LPS Assay for CD40 Biomarker Activity (AID 2283076). To be noted: primary human HUVEC with PBMC; actives raise or lower the signal. In short, it runs like this: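 In the LPS system of human endothelial cells with peripheral blood mononuclear cells, CD40 levels were read by ELISA 24 h post-treatment. Signal changes in either direction were fitted against the DMSO baseline, with parallel SRB protein staining.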

Read-out in assay [13]: E-selectin (Homo sapiens) (UniProt P16581)
Nature of the assay: BSK_LPS_Eselectin: BioMAP Diversity Plus: LPS Assay for Eselectin Biomarker Activity (AID 2283077). To be noted: primary human HUVEC with PBMC; actives raise or lower the signal. The gist of the method:
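E-selectin ELISA on LPS-stimulated endothelial cell/PBMC co-cultures, read 24 h post-treatment; gains and losses fitted against DMSO. Parallel SRB staining (0.1% SRB after 10% TCA fixation, 560 nm) flags overt cytotoxicity.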

Read-out in assay [14]: Interleukin-8 (IL8), CXCL8 (gene 3576)
Description: BSK_LPS_IL8: BioMAP Diversity Plus: LPS Assay for Interleukin-8 (IL8) Biomarker Activity (AID 2283078). To be noted: primary human HUVEC with PBMC; actives raise or lower the signal. In short, it runs like this: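 ELISA read-out of IL-8 after 24 h chemical treatment of LPS-activated endothelial/PBMC human primary co-cultures. Changes either up or down relative to DMSO; overt cytotoxicity checked by sulforhodamine B staining in parallel wells.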

The nature of assay [15]: BSK_LPS_SRB: Viability Assessment in the BioMAP Diversity Plus: LPS Assay (AID 2283079).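 Also: total protein by sulforhodamine B absorbance as a cytotoxicity measure; measured one day after compound addition.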 To be noted: primary human HUVEC with PBMC. In short, it runs like this: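 SRB viability endpoint: cells fixed with 10% TCA, stained with 0.1% SRB, read at 560 nm, 24 h post-dose. HUVEC/PBMC co-culture; signal change in either direction scored relative to DMSO.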
Read-out in assay [16]: Interleukin-1 alpha (IL1a), IL1A (gene 3552)
Description: BSK_LPS_IL1a: BioMAP Diversity Plus: LPS Assay for Interleukin-1 alpha (IL1a) Biomarker Activity (AID 2283080). To be noted: primary human HUVEC with PBMC; actives raise or lower the signal. The gist of the method: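 Readout is IL-1a level by ELISA, 24 h post-dose, fitted as gain or loss relative to DMSO. System: LPS-activated human primary co-culture of vascular endothelium and peripheral blood mononuclear cells, with parallel SRB total-protein cytotoxicity.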

Read-out in assay [17]: Monocyte Chemoattractant Protein-1 (MCP1), CCL2 (gene 6347)
Nature of the assay: BSK_LPS_MCP1: BioMAP Diversity Plus: LPS Assay for Monocyte Chemoattractant Protein-1 (MCP1) Biomarker Activity (AID 2283081).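 As to AC50: secreted MCP-1 protein quantified by ELISA in culture supernatant.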 To be noted: primary human HUVEC with PBMC; actives raise or lower the signal. The gist of the method:
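Secreted MCP-1 read by ELISA at 24 h post-dosing in an LPS-activated co-culture of endothelial cells with peripheral blood mononuclear cells. Fits run in both directions, DMSO as baseline; parallel SRB staining tracks overt cytotoxicity.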

Read-out in assay [18]: Matrix Metallopeptidase 1 (MMP1), MMP1 (gene 4312)
Nature of the assay: BSK_hDFCGF_MMP1: BioMAP Diversity Plus: hDFCGF Assay for Matrix Metallopeptidase 1 (MMP1) Biomarker Activity (AID 2283064). To be noted: primary human foreskin fibroblasts; actives raise or lower the signal. The gist of the method:
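Human foreskin fibroblasts exposed to chemical for 24 h; MMP1 detected by ELISA, with DMSO as baseline for bidirectional fitting.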

Activity calls are given as the source filed them. The calls were made as follows: active = hit-call score of the fitted dose curve at least 0.9, where 1 is the maximum; inactive = score below 0.9.

Chain of E-selectin (Homo sapiens) (P16581 whole entry, looked up): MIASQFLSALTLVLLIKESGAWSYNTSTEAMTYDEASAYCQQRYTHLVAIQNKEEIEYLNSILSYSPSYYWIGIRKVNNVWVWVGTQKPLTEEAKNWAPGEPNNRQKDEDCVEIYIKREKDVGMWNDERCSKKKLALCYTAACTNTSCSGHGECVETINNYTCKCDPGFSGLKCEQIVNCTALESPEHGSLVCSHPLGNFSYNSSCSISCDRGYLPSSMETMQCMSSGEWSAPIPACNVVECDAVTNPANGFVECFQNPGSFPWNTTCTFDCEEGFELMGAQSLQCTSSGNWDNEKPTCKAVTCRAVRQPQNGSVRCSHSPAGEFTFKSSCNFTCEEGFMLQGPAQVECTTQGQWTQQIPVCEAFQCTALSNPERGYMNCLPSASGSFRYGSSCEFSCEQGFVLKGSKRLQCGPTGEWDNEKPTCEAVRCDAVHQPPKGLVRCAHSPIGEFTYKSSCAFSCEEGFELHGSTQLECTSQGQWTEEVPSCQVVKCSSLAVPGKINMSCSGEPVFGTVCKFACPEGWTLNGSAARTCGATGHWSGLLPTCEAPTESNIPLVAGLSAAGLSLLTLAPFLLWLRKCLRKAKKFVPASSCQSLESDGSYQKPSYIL

For `C[C@@H]1CCN(C(=O)[C@H](CCCN=C(N)N)NS(=O)(=O)c2cccc3c2NC[C@H](C)C3)[C@@H](C(=O)O)C1`, the outcome in assay [1], in [2], in assay [3], in assay [4], in assay [5] and in assay [6] was inactive. The outcome in assay [7], in assay [8], in assay [9], in [10], in assay [11] and in assay [12] was inactive. Besides, the outcome in the assay with CD40, CD40 (gene 958) is “inactive”; in assay [13] it was “inactive”; in assay [14] it was “inactive”; in [15] it was “inactive”; in assay [16], “inactive”; in [17], “inactive”.
As a reminder, the AC50 is the midpoint of the concentration-response curve, whichever way the signal moves. For `CCCCN(CCCC)C(=O)N(CCCC)CCCC`, the AC50 in [1] is 11.9 µM (active); in assay [2] it was 9.04 µM (active); in assay [3], 11 µM (active); in assay [4], 8.66 µM (active); in [5], 11 µM (active); in [6], 8.91 µM (active). In addition, the AC50 was 10.5 µM (active) in [7]; 4.62 µM (active) in [8]; 5.42 µM (active) in [9]; 4.75 µM (active) in [10]; 10.3 µM (active) in assay [11]; 7.68 µM (active) in assay [12]. For the same molecule, the AC50 with CD40, CD40 (gene 958) is 20 µM (active); in assay [13] it was 20 µM (active); in assay [15] it was 30.2 µM (active); in assay [16] it was 20 µM (active); in assay [17] it was 20 µM (active). In addition, the outcome in assay [14] was inactive.
For the molecule `CS(=O)(=O)c1ccc(C2=C(c3ccccc3)C(=O)OC2)cc1`, the outcome in assay [1], in assay [2], in [3], in [4], in assay [6] and in assay [7] was inactive. Moreover, the outcome was “inactive” in [8]; “inactive” in [9]; “inactive” in assay [10]; “inactive” in [11]; “inactive” in [12]; “inactive” with CD40, CD40 (gene 958). The outcome in assay [13], in [14], in assay [16] and in assay [17] was inactive. The AC50 in [5] was 0.0374 µM (active); in assay [15], 1.98 µM (active).
For the molecule `CCN(CC)C(=O)N(CC)CC`, the outcome in [1], in assay [18], in assay [2], in [3], in [4] and in assay [5] was inactive. In addition, the result in assay [6], in assay [7], in assay [8], in assay [9], in assay [10] and in assay [11] was inactive. For the same molecule, the outcome was “inactive” in assay [12]; “inactive” in the assay with CD40, CD40 (gene 958); “inactive” in assay [13]; “inactive” in assay [14]; “inactive” in [15]; “inactive” in assay [16]. The result in assay [17] was inactive.
In the case of `O=C1OC[C@H](Cc2cccc(O)c2)[C@H]1Cc1cccc(O)c1`, the outcome in [1], in [2], in assay [3], in assay [4], in assay [5] and in assay [6] was inactive. Moreover, the outcome in assay [7], in assay [8], in assay [9], in [10], in assay [11] and in assay [12] was inactive. The outcome is “inactive” with CD40, CD40 (gene 958); “inactive” in [13]; “inactive” in [14]; “inactive” in assay [15]; “inactive” in [16]; “inactive” in assay [17].
Consider `C=C(C)[C@H]1CC=C(C)C(=O)C1`, for which the result in assay [1], in assay [2], in assay [3], in assay [4], in assay [5] and in assay [6] was inactive. Moreover, the outcome in assay [7], in assay [8], in assay [9], in assay [10], in assay [11] and in [12] was inactive. Besides, the outcome is “inactive” with CD40, CD40 (gene 958); “inactive” in assay [13]; “inactive” in assay [14]; “inactive” in [15]; “inactive” in assay [16]; “inactive” in [17].
